Results filed as inconclusive are left out. The source made the active and inactive calls. Calls follow the shape of the dose curve; as a rule, active = well fitted inhibition curve with a large enough effect; inconclusive = small, poorly fitted or top-dose-only effect; inactive = no such curve, though single readings can be large or run the other way.

32 compounds from PubChem BioAssay (NCATS) can be followed below.

This experiment in a line: qHTS assay for measurement of the activity of small molecule inhibitors on Zika virus induced Caspase-3 activity in human iPSC derived neural progenitor cells (hNPCs) (AID 1224857). Also: % of control where 0% means no effect; nearly all actives have a fitted effect of over 65% in size. To be noted: hNPCs ZIKV-induced caspase-3/7, Caspase-Glo luminescence, 6 h; series mostly up to 45.7 µM; activity change, negative = inhibition: at the top concentration. The method in brief:
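Caspase-3/7 induction by a 6-hour ZIKV infection was quantified with a luminescent Caspase-Glo 3/7 reagent incubated 30 minutes at room temperature. Compounds were preincubated with hNPCs for 1 hour; inhibition was calculated against uninfected and infected control wells.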
For orientation: qHTS replaces the single test concentration by a dilution series.
Regarding `CCN(CC)C(=O)[C@@H]1C=C2c3cccc4[nH]cc(c34)C[C@H]2N(C)C1`, the “activity change, negative = inhibition” value is -2.85% [at 178 µM] (inactive).
Regarding `CCCN(CCC)C(=O)Cc1c(-c2ccc(Cl)cc2)nc2ccc(Cl)cn12`, the “activity change, negative = inhibition” value is -14.9% (inactive).
The figure for `CNCC(=O)c1ccc(O)c(O)c1` is -2.81% (inactive); for `C[C@@H]1CC2=CC(=O)CC[C@@H]2[C@H]2CC[C@@]3(C)[C@@H](CC[C@]3(C)O)[C@@H]21` it is -3.36% (inactive); for `CCN[C@H](C)Cc1cccc(C(F)(F)F)c1` it is -1.94% [at 92.8 µM] (inactive).
With `C#CC(O)(C=CCl)CC` (configuration not stated) the figure was 0.737% (inactive); with `CN(C)CCc1c[nH]c2cccc(OP(=O)(O)O)c12`, -0.962% [at 92.8 µM] (inactive).
The figure for `COP(=S)(OC)Oc1cc(Cl)c(Cl)cc1Cl` is -16.7% (inactive); for `C[C@H]1[C@@H]2Cc3ccc(O)cc3[C@@]1(C)CCN2C` it is 26.6% [at 231 µM] (inactive).
`C[N+]1(CCF)[C@@H]2CC[C@H]1CC(OC(=O)C(O)(c1ccccc1)c1ccccc1)C2` (some centres not stated): the “activity change, negative = inhibition” value was 8.15% (inactive).
Consider `COC(=O)C(Cl)C(=O)OC`, for which the “activity change, negative = inhibition” value is -2.16% (inactive).
The figure for `COc1cccc(C(=O)CCN[C@@H](C)[C@H](O)c2ccccc2)c1` is -14.8% (inactive); for `CCC(CC)(CNC(=O)CCCO)c1cccc(OC)c1` it is 0.904% (inactive).
With `CCN[C@@H](C)Cc1ccccc1` the figure was -1.43% [at 92.8 µM] (inactive); with `CCc1cc2c(s1)-n1c(C)nnc1CN=C2c1ccccc1Cl`, -6.28% (inactive).
With `C=CCC1([C@H](C)CCC)C(=O)NC(=O)NC1=O` the figure was -2.32% [at 92.8 µM] (inactive).
As to `O=C(O)/C=C\C(=O)O`, the “activity change, negative = inhibition” value is -14.4% (inactive).
With `O=C(O)c1ccc(=O)[nH]c1` the figure was -4.1% (inactive).
The figure for `Nc1ccccc1` is 6.59% (inactive); for `CC(C(=O)c1ccccc1)N(C)C` (configuration not stated) it is 2.21% (inactive).
With `CN1CC[C@]23c4c5ccc(O)c4O[C@H]2[C@@H](O)CC[C@H]3[C@H]1C5` the figure was 1.92% [at 92.8 µM] (inactive); with `c1ccc(CN2CCNCC2)cc1`, 9.59% [at 178 µM] (inactive); with `CC(Cc1ccccc1)NCCn1cnc2c1c(=O)n(C)c(=O)n2C` (configuration not stated), -1.11% [at 92.8 µM] (inactive).
For `C[C@]12CC[C@H]3[C@@H](CCC4=CC(=O)CC[C@@H]43)[C@@H]1CC[C@@H]2OC(=O)CCC1CCCCC1`, the “activity change, negative = inhibition” value is 120% (inactive).
With `CCN(CC)CCc1c[nH]c2ccccc12` the figure was 5.37% [at 178 µM] (inactive); with `ClCCN1CCCC1`, 15.7% (inactive); with `C[C@]12Cc3cn[nH]c3C[C@@H]1CC[C@@H]1[C@@H]2CC[C@@]2(C)[C@H]1CC[C@]2(C)O`, -3.07% (inactive).
Regarding `CCN[C@@H](C)Cc1cccc(C(F)(F)F)c1`, the “activity change, negative = inhibition” value was 2.83% (inactive).
With `C[N+]1(C)[C@@H]2CC(OC(=O)[C@H](CO)c3ccccc3)C[C@H]1[C@@H]1O[C@@H]12` (some centres not stated) the figure was 13.2% (inactive); with `COc1cc(CCN)cc(OC)c1OC`, 1.88% [at 92.8 µM] (inactive); with `Clc1ccccc1N1CCNCC1`, -3.14% (inactive).
In the case of `C[C@]12CCC(=O)C=C1CC[C@@H]1[C@H]3CC[C@](C)(O)[C@@]3(C)CC[C@@H]12`, the “activity change, negative = inhibition” value is -12.3% [at 92.8 µM] (inactive).
